# From the supplement of paper PMC6555819
# How the values were obtained:
# Assay in all cases: PBM binding z-score (relative to random genomic background probes); higher = stronger binding; sequences stand for … in GC…GCGATTGACAGCGTAGAATGAAGG
# [1] = test system: RARb homodimer (NR concentration 270 nM)
# Summary of the method: (§1)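 The probes on custom Agilent 4×180K protein-binding microarrays were double-stranded, with 34-nt variable regions bearing direct-repeat seeds, single-nucleotide variants, half-site ablations and random human genomic background sequences. Incubation lasted 1 h with ligand-free nuclear receptor dimers in PBS pH 7.4, 2% milk, 0.02% Triton X-100, 1 mM DTT, 0.2 mg/mL BSA and 0.4 mg/ml salmon testes DNA. Antibodies against each partner (one per run) detected bound dimers, and fluorescence scans were regression-normalized. Binding z-scores take the random background probes as reference.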
# [2] = test system: RARg:RXRa (NR concentration 270 nM, RXRa partner concentration 90 nM)
# Summary of the method: as §1
# [3] = test system: RARg homodimer (NR concentration 270 nM)
# Summary of the method: as §1
# [4] = test system: RXRa DBDmut IVT, anti-RXR (DBD mutation: RXRa K156A/R161A, NR concentration 90 nM)
# Summary of the method: as §1
# [5] = test system: RXRa homodimer (NR concentration 180 nM)
# Summary of the method: as §1
# [6] = test system: THRa:RXRa (NR concentration 90 nM, RXRa partner concentration 90 nM)
# Summary of the method: as §1
# [7] = test system: THRa homodimer (NR concentration 90 nM)
# Summary of the method: as §1
# [8] = test system: VDR homodimer (NR concentration 270 nM)
# Summary of the method: as §1
Sequence,PBM binding z-score [1],PBM binding z-score [2],PBM binding z-score [3],PBM binding z-score [4],PBM binding z-score [5],PBM binding z-score [6],PBM binding z-score [7],PBM binding z-score [8]
CGTCCCAGGTCAGCAGGTCAGTGAAAGCGACGTG,3.99,4.83,4.51,0.368,3.25,3.56,2.19,0.573
TCATATAGGTAATACAGGTGAAAGTGGGCATCTA,0.844,0.777,0.705,2.06,1.3,0.901,0.52,0.577
CCTTACGGGTCAAGGCTATAGCACGGGTGGTACG,2.91,4.66,4.36,0.343,5.14,2.39,-0.0277,0.575
CCTACTGGGCCATAGGTCATTGATTCCAATGCTC,2.63,2.89,1.95,0.122,2.63,1.61,0.173,0.271
CCTATTAGTTGTCCATAAGGGCAACCGAAGCTCG,1.81,1.01,0.8,0.67,0.161,1.8,1.64,1.07
CAAACTAGGTCAAGAGGACAAAGTCCGCTTCCCG,3.78,4.36,5.19,1.45,2.74,3,1.29,0.916
CAGACTGGGGCAAAGGTTACCATACTCAGTACGA,2.35,3.54,2.64,0.804,3.83,1.97,0.0193,0.311
CTCGAGAGGTCGGTTGAGGTGAGTATACGGATAA,1.99,2.11,2.3,1.57,2.06,5,1.39,1.16
AATAGCAGGCCAAGGGTCACTCAAGATTAGTCCG,3.86,4.1,3.92,0.264,4.46,2.8,0.187,1.06
GCTAGTTGGTCATTAAAAGGTCACACACCGGTCG,5.47,6.05,4.99,0.694,5.65,3.8,2.01,1.75
GTACCAAGGTGAATATGTCGTTGATGAGTAGGCG,0.432,0.746,0.888,-0.0689,0.5,1.34,0.837,0.112
CTACCAAGGTGAACAGGGTCGTTGATTACTATTC,1.71,1.51,1.17,1.08,1.87,2.87,1.68,1.92
GCTAGTAGATCAAGGTTAAGAAAGACTAAGCTAA,0.204,0.392,0.168,-0.105,0.832,1.01,-0.473,-0.442
ATATGTATGTTACATCCGGGTCATTCAGGCTATG,2.37,1.63,1.26,0.811,2.21,3.04,2.62,1.99
GCATATAGGTAATACAAGGTGTAAGTCCGATTGT,-0.384,-0.0828,0.241,0.314,0.0841,1.3,-0.232,-0.121
GTACCAAGGTGAATGGGTCGTTGATGAGTAGGCG,1.33,1.28,0.93,-0.402,1.08,1.74,0.777,0.187
TCATATAGGTAAATGCTAGGTGAAAATCCGATCT,0.208,0.578,0.633,1.54,0.795,1.24,0.427,0.374
CCTACTGGGCCATCAGGTCGTTGATATCAACGTT,0.879,0.238,0.401,0.0318,0.133,1.42,1.06,0.424
ATCGATAGGTCGAGGTGAGTATAGAGAAAGGGAA,1.05,1.68,2.13,-0.314,1.47,1.63,0.0105,-0.206

Sequence,PBM binding z-score [1],PBM binding z-score [2],PBM binding z-score [3],PBM binding z-score [4],PBM binding z-score [5],PBM binding z-score [6],PBM binding z-score [7],PBM binding z-score [8]
CCGACTGGGGCAAGGTTCCCATAACGCACAGCCA,0.27,0.259,0.433,-0.627,0.314,-0.0449,-0.119,-0.153
CGTCCAAGGTCAGCAGGTCAGTGAGAGCGACGTG,5.13,6.35,6.67,2.46,5.29,4.01,2.56,1.93
CTCGAAAGGTCGTGTTCAGGTGAGTATACCAAAC,2.87,4.55,3.44,2.35,4.3,4.17,1.16,1.16
CGTCCAAGGTCAGCAGGACAGTGAAAGCGACGTG,3.89,5.05,6.09,2.33,3.68,3.72,1.9,0.589
TCTGCTAGGTCAACGATGGTCAGCTTATCTGCTA,3.56,4.14,4.75,1.26,2.49,3.22,0.783,-0.342
GCTAGTTGGTCAGTAAAAGATCACACACCGGTCG,0.519,0.262,0.586,-0.0346,0.0545,-0.299,-0.336,-0.296
ATCGAAAGGTCGTGAGATGAGTATACAGAAAGGC,2.35,4.27,3.47,0.915,5.21,2.19,-0.531,0.66
AGTCAAAGTTCAGGACTAGGTAACGTAAAGCACG,2.93,4.32,4.99,2.87,2.92,2.51,0.371,1.94
AGAACGAGGGCACGCCGAGTTGATAGCAGAGTAG,1.2,1.96,2.36,1.75,1.47,1.96,-0.089,1.81
CAGCCTAGGTCAGGGCCAGTATCGGAGGAACGTT,2.85,3.16,4.2,-0.106,1.55,1.96,0.58,-0.476
TCGAGTAGGTTACCAATGGGACATTCAGCTTTCT,-0.0362,0.634,0.55,0.448,0.451,0.207,-0.766,-0.643
AATACAGGGTCACTAGGCCAAAGTAGGTACGAAT,3.62,5.16,4.42,2.71,5.98,3.48,1.09,2.19
TGTACAGGGTCAAAGGCCAGAGTACGAATGTCGA,3.31,5.52,4.74,2.86,6.85,3.43,0.326,2.65
ATACCAAGGTGATCGTGAGGTCGCTGATACTAAC,1.68,2.37,0.989,0.175,1.43,3.3,2.48,1.6
CCTTACGGGTCACTGACAGGTTATAACATTTGGA,3.33,5.87,4.56,1.78,5.31,3.12,0.436,1.21
CCAGACAGGTCAGAAGGTAACTCAGCCTCGATTA,2.66,3.85,3.63,1.34,2.61,1.39,0.239,0.366
GGAACGAGGGCATTCGAGTTGAGAGCATGGCGAT,0.91,1.14,1.31,2.99,1.05,3.58,-0.815,2.68
TCATATACGTAAAAGGTGAAAGTCGGTGTGGTAA,1.94,1.27,0.986,1.98,2.01,1.36,0.293,0.435
ACAGACAGGTGAGTGAAGGTAACCCAGCTGGACG,0.564,0.107,0.469,-0.852,0.562,1.63,0.00911,-0.164

Sequence,PBM binding z-score [1],PBM binding z-score [2],PBM binding z-score [3],PBM binding z-score [4],PBM binding z-score [5],PBM binding z-score [6],PBM binding z-score [7],PBM binding z-score [8]
CTGGAAAGGTCGGTTGAGGTGAGTATACGGATAA,2.18,2.53,2.93,1.05,2.18,4.88,1.56,0.437
GCTGCTAGGACAACTGATGGTCAGCTAAAGCTCG,0.137,-0.166,0.37,-0.0279,-0.722,0.434,-0.447,-1.49
TCTTGTAGATCACCAGGAGGTTAAGAAAGATCGA,0.751,1.15,0.275,0.396,1.14,1.01,-0.466,0.109
TCTAGTTGGTCAAAGGTAACACACTCGAAATGCG,1.51,1.97,1.45,1.33,2.42,1.46,0.935,0.995
ACCTCTAGGTAAAGTTCAGTGAAAGATCGATAGA,2.27,1.59,2.19,1.47,0.983,0.866,-0.127,1.51
ACTATTAGTTCACTTAGGGCAACCGATACGACGC,1.93,2.02,2.25,2.72,1.04,3.1,0.596,2.32
CCGACTCGGGCATAAGGTTACCATAAGCCAGCCC,1.44,1.47,0.909,-0.288,0.905,2.09,0.96,-0.223
AGAATGAGGTTATTACGATCAGGGAATTGCGGTC,1.07,1.35,1.1,2.37,2.06,2.44,0.982,1.6
AGTCAAAGTGCAGGACGAGGTAACGTAAAGCACG,0.382,0.878,1.15,-0.269,0.45,2.23,0.449,0.0328
AGAATGACGTTAAGATCAGGGAAACAGAATACAT,-0.348,0.0241,0.396,-0.43,0.183,-0.0731,-0.547,-0.184
GCTAGTTGGTCTGTAAAAGGTCACACACCGGTCG,5.02,5.01,4.62,0.681,5.65,3.52,1.78,1.81
CCTACTGGGCCAAAAAGGTCATTAATGCCGATAA,4.32,4.16,3.68,0.627,4.26,2.91,0.449,2.2
GCTTACGGTTCAAAGGTTATAGCATGAATAGAAT,1.54,3.57,1.39,2.62,7.16,2.59,0.09,2.52
CCTAGCAGGCCAGCGTCACTCAAGCATTTCGCTT,-0.555,-0.553,-0.578,-0.0144,-0.744,-0.634,-0.783,-0.635
ACTAGCGGGCCAAGGGTCACTCAAGATTAGTCCG,3.7,3.9,3.71,0.364,4,2.62,-0.0687,1.07
CGAACTAGGACAGAACAGGACAGTGAAGGATGAT,0.214,0.299,0.538,-0.164,0.23,0.492,-0.221,-0.157
CCTTCTGGGCCAAAAAGGTCATTGATGCCGATAA,4.2,4.63,4.26,1.29,4.8,2.87,0.411,2.86
CCTCGGAAGACAGAAGGTCAGAGCTGTCCGCTTT,3.01,2.34,2.32,0.101,1.83,1.56,-0.133,0.00286
CAAACTAGCTCACCGGAAGGTCAAAGTCCGCATG,3.98,3.23,2.5,0.916,3.25,2.67,1.55,2.17
